# PubChem BioAssay (NCI)
# Compounds without any hit were thinned out: in the full panel of roughly 83,000, 20% have a hit.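 Results are percent growth after 48 hours of single-concentration exposure. 100 means growth as in untreated cells, lower positive values show inhibition; negative values down to -100 show cell death.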 Unmarked numbers belong to inactive results. The source made the active and inactive calls. The calls were made as follows: active = growth percent below 10; inactive = the rest.
# Tests used:
# Assay in all cases: NCI-60 one-dose screen, 48 h (100 = growth as untreated, 0 = no growth, -100 = all killed)
# Conditions in all cases: 10 µM unless noted
# DU-145 prostate = tested on: DU-145 prostate
# K-562 leukemia = tested on: K-562 leukemia
# MALME-3M melanoma = tested on: MALME-3M melanoma
# MDA-MB-231 breast = tested on: MDA-MB-231 breast
# RXF 393 renal = tested on: RXF 393 renal
# SF-268 CNS = tested on: SF-268 CNS
# SF-295 CNS = tested on: SF-295 CNS
# SF-539 CNS = tested on: SF-539 CNS
# UACC-257 melanoma = tested on: UACC-257 melanoma
# M14 melanoma = tested on: M14 melanoma
Structure (SMILES),growth (DU-145 prostate),growth (K-562 leukemia),growth (MALME-3M melanoma),growth (MDA-MB-231 breast),growth (RXF 393 renal),growth (SF-268 CNS),growth (SF-295 CNS),growth (SF-539 CNS),growth (UACC-257 melanoma),growth (M14 melanoma)
Cc1c(Cc2ccccc2)c(=O)oc2c(C)c(OCc3n[nH]c(=S)o3)ccc12,19.4%,71.6%,48.7%,80.7%,98.8%,75.9%,77%,92.1%,88%,99.3%
Cc1nc(NC(=O)NC2CCCCC2)sc1C(=O)NN,109%,154%,-7.04% (active),97.9%,112%,101%,103%,113%,101%,94.9%
CC(=O)Nc1nc(C)c(C(=O)N/N=C/c2cccs2)s1,115%,108%,117%,89.3%,113%,97%,96.2%,99.3%,109%,95.7%
O=C1C(=O)c2ccccc2C(O)=C1CCCc1ccc(Oc2ccccc2)cc1,85.4%,34%,54.7%,89.1%,92.9%,47.2%,92.9%,68.6%,51.5%,41.3%
O=C(/C=C\c1ccc(NCc2ccc(C(=O)O)cc2)cc1)CCl,112%,9.08% (active),88.8%,91.4%,65.2%,74%,96.4%,95%,85.6%,90.7%
Oc1ccc(Br)cc1/C=N/NC(=S)NC12CC3CC(CC(C3)C1)C2,9.26% (active),0.99% (active),17.6%,-4.61% (active),-15.6% (active),8.34% (active),17%,36.7%,26.1%,20.6%
COc1cc2c(c(OC)c1OC)C(=O)CC(c1cccc(C(=O)Nc3cccc(Br)c3)c1)O2 (centres undefined),87%,49.8%,85%,63.7%,88.8%,73.6%,86.7%,86.8%,76.8%,73.1%
CCc1ccc(C(=Nc2ccc(N(C)C(=O)CN3CCN(C)CC3)cc2)c2c(O)[nH]c3ccc(C(=O)OC)cc23)cc1,-11.5% (active),-60.7% (active),-91.8% (active),-71% (active),-96.8% (active),-69.9% (active),-88% (active),-98.5% (active),-67.4% (active),-86.7% (active)
O=C(Nc1ccccc1)Nc1ccc(Nc2ncnc3sc4c(c23)CCCC4)cc1,109%,99.8%,102%,91.7%,102%,100%,102%,104%,93.5%,103%
Cc1ccc2c(c1)C(=O)CCS2,107%,114%,85%,94.2%,115%,112%,108%,87.3%,102%,96.1%
CCN(CC)CCOC(=O)c1cccnc1,109%,92.7%,91.3%,105%,103%,102%,101%,102%,,102%
COc1ccc(Nc2c3ccccc3nc3ccccc23)cc1,21.5%,12.4%,42.3%,55.3%,28.1%,35.9%,15.9%,23.3%,,48%
COc1ccc2cc(C(C)C(=O)Nc3ccc(S(=O)(=O)Nc4cc(C)on4)cc3)ccc2c1 (centres undefined),115%,95%,115%,117%,92%,100%,105%,97.4%,,103%
COc1cc(C(=O)Nc2ccc(N(C)C)cc2)cc(OC)c1OC,107%,42.8%,80.6%,96.4%,95.7%,99.1%,91.7%,96.1%,,89.8%
CC(=O)CC(=O)OC/C=C(/C)CCC=C(C)C,111%,108%,121%,109%,98%,106%,,97%,106%,101%
COC(=O)[C@H](Cc1cn(C)cn1)NC(=O)[C@@H](NC(=O)Nc1cc(C(F)(F)F)cc(C(F)(F)F)c1)C(C)(C)C,-92.3% [100 µM] (active),-12.5% [100 µM] (active),-86.9% [100 µM] (active),-89.6% [100 µM] (active),-87.4% [100 µM] (active),-90.4% [100 µM] (active),,-84.4% [100 µM] (active),-74.2% [100 µM] (active),
C[n+]1c2ccccc2c(Nc2ccc(NS(=O)(=O)CCCCN=C(N)N)cc2)c2ccc(N)cc21,23.7%,41%,32.6%,93.9%,71%,39.7%,5.07% (active),43%,,53.2%
OCCN1CCCN(CCCN2c3ccccc3Sc3ccc(C(F)(F)F)cc32)CC1,78.8%,2.61% (active),44.5%,64.9%,47%,64.9%,31%,67.2%,,7.54% (active)
O=C(NC(=S)NNC(=S)NNc1ccccc1)c1ccccc1,98%,9.51% (active),25.5%,78.2%,62.8%,59.5%,6.98% (active),25.5%,,71.7%
CCOC(=O)c1csc(-c2ccc(COC(=O)c3ccccc3)o2)n1,130%,102%,95.8%,107%,106%,118%,84.4%,107%,,106%
CCOC(=O)CNS(=O)(=O)CC(=O)c1ccccc1,117%,86.8%,83%,97.3%,117%,124%,118%,,132%,93.4%
CNc1nc2ncn(C)c2c(=O)[nH]1,106%,65.5%,98.8%,90.9%,106%,95.5%,101%,96.2%,,112%
CCOc1ccc(Br)cc1/C=C(\C#N)c1ccc([N+](=O)[O-])cc1,80.4%,80.6%,62.2%,61.2%,66.7%,60.9%,76.5%,81.1%,,101%
CSCc1ncc(-c2ccc(C(F)(F)F)cc2)c(NC2CCCCCC2)n1,71.4% [25 µM],29.3% [25 µM],68.8% [25 µM],56.2% [25 µM],75.4% [25 µM],75.5% [25 µM],,93.8% [25 µM],74.1% [25 µM],67.4% [25 µM]
CCCCCCC(C(=O)OCC)(C(=O)OCC)C1CCCCCC1,120%,100%,108%,101%,104%,121%,105%,92.8%,,106%
COc1cc2c(c3c1c(=O)c1cccc(F)c1n3C)C=CC(C)(C)O2,92.9%,74.6%,75.9%,58.4%,88.8%,102%,91.8%,89%,,101%
CC(C)(C)c1cc(C[P+](c2ccc(Cl)cc2)(c2ccc(Cl)cc2)c2ccc(Cl)cc2)cc(C(C)(C)C)c1O,108%,32.4%,37.4%,102%,68%,99.1%,91.9%,105%,,106%
CCn1cnc(C[C@H](NC(=O)[C@@H](NC(=O)Nc2cc(C(F)(F)F)cc(C(F)(F)F)c2)C(C)C)C(=O)OC)c1,-81.2% [100 µM] (active),-57.3% [100 µM] (active),-90.5% [100 µM] (active),-94.2% [100 µM] (active),-86.2% [100 µM] (active),-68.4% [100 µM] (active),,-96.3% [100 µM] (active),-95.1% [100 µM] (active),
NCCCOc1cc(Cl)ccc1NC(=O)c1cc2ccccc2cc1OCCCN,-90% (active),0.57% (active),-4.21% (active),-65% (active),-5.16% (active),-73.6% (active),-62% (active),-88.8% (active),,-88.5% (active)
